ASM inhibitor = blocks human secretory acid sphingomyelinase. placental ASM, HMU-PC fluorogenic substrate, 60 min. 340,000 compounds, 0.006% hits. P17405. Potency, µM (top dose mostly 57.5 µM), actives largely listed as inhibitors. AID 504937
Target sequence (P17405 47-631 limits assumed): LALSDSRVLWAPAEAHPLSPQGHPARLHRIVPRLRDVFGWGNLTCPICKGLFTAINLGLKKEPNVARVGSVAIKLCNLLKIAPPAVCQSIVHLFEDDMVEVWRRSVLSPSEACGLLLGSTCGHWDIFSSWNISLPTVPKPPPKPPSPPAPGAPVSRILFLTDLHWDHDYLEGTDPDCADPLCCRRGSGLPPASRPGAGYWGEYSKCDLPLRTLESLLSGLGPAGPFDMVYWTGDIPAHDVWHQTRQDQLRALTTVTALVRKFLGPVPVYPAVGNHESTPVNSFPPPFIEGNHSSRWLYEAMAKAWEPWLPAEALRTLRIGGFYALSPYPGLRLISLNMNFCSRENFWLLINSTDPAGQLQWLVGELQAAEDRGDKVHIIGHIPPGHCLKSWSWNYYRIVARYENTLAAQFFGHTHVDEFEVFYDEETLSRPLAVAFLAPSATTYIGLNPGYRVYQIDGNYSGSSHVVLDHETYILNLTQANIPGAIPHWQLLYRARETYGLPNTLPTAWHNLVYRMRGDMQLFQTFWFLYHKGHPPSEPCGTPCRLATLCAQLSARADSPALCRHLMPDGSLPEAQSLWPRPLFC
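Human placenta-derived ASM preincubated with compound 10 min at room temperature, then reacted with 9 uM (final) fluorogenic HMU-PC substrate for 60 min at 37 C. Stop solution raises pH to 10; fluorescence read at Ex 386/Em 447 nm.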
HepG2 viability = kills HepG2 cells in TGF-b inhibitor counter-screen; HepG2 CAGA-GFP viability, ATP luminescence, 18 h; 410,000 compounds, 0.76% hits; Potency, µM (highest dose often 46.1 µM), most hits filed as cytotoxic
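CellTiter-Glo luminescence gave cytotoxicity after 18 hours at 37 degrees C. The cells were HepG2 CAGA-GFP in 1% FBS DMEM, stimulated with 500 pg/mL TGF-beta after compound addition. %Activity was normalised to no-cell wells (complete cell-killing) and DMSO (no toxicity), and curves were fitted and classified.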
DT40 TDP1 CPT = DT40-hTDP1 cell growth loss with CPT; chicken DT40 Tdp1-/-;hTDP1 cells + 20 nM CPT, ATP luminescence, 48 h; 420,000 compounds, 12% hits; Potency, µM (doses to about 46.2 µM), hits mostly inhibitors; AID 686979; also: nearly all actives have a fitted effect of over 55% in size
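Chicken DT40 Tdp1-/- cells complemented with human TDP1, 400 cells/well, exposed to compounds plus 20 nM camptothecin for at least 48 h at 37 C; viability read as ATP content by CellTiter-Glo luminescence.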
IL1B secr inh = blocks inflammasome-driven IL-1 beta release | THP-1 LPS/ATP IL-1B secretion, AlphaLISA, 16 h; stronger effect = lower value | 360,000 compounds, 4.7% hits | activity change, % at 57.5 µM; in the data active = activity change below about -50%; inconclusive = mostly about -30% to -49%
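THP-1 cells pretreated 1 hr with compounds (up to 57.5 uM final), then stimulated with LPS (250 ng/mL final) plus ATP (1.25 mM final); secreted IL-1B measured by AlphaLISA after 16 hr, decreased signal indicating inhibition.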
TDP1 cell noCPT = qHTS for Inhibitors of human tyrosyl-DNA phosphodiesterase 1 (TDP1): qHTS in cells in absence of CPT | 420,000 compounds, 15% hits | DT40 Tdp1-/- hTDP1 cells, no CPT, ATP luminescence, 48 h | Potency, µM (series often up to 46.2 µM), actives largely listed as inhibitors; also: nearly all actives have a fitted effect of over 55% in size
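Growth of hTDP1-complemented DT40 Tdp1-knockout cells is measured by ATP luminescence after at least 48 hr compound exposure at 37 °C, with DMSO substituting for the 20 nM CPT used in the parallel screen.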
TGFb inhibitor = TGF-b pathway inhibition. Potency, µM (titrated, usually from 46.1 µM), hits mostly inhibitors. HepG2 CAGA-GFP TGF-b/SMAD3 reporter, GFP fluorescence, 18 h; TGF-beta stimulated, 500 pg/mL final. 410,000 compounds, 1.2% hits; also: nearly all actives have a fitted effect of over 65% in size
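Inhibition was scored as loss of TGF-beta-induced (500 pg/mL final, 18 hours, 37 degrees C) GFP in HEPG2 cells carrying a CAGA-GFP reporter, in DMEM with 1% FBS. Well GFP was summed per cell; Activity was normalised to unstimulated and stimulated DMSO wells, then concentration-response fitting.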
Each line names hits and unclear results; the compound was inactive in the other large screens; ! = repeats disagree. This is a sample that favours compounds with a hit; in the whole collection about 19% have one here. Unless noted, calls follow the shape of the dose curve; as a rule, active = well fitted curve in the direction sought with a large enough effect; inconclusive = small, poorly fitted or top-dose-only effect, or another doubt; inactive = no such curve, though single readings can be large; an effect the other way counts as inactive or inconclusive.

CCC(C)(S(=O)(=O)CC)S(=O)(=O)CC	none (no result: ASM inhibitor, HepG2 viability, IL1B secr inh, TGFb inhibitor)
CC(C)(O)C1O[C@H]2CC[C@@]3(C)[C@@](O)(CC[C@H]4Cc5c([nH]c6ccccc56)[C@@]43C)C2=CC1=O (stereo partly specified)	DT40 TDP1 CPT 21µM, TDP1 cell noCPT 24µM (no result: ASM inhibitor, HepG2 viability, IL1B secr inh, TGFb inhibitor)
O=C(NCc1ccc(Cl)cc1)C1CCN(C(=O)c2cnn(-c3ccccc3)c2-n2cccc2)CC1	DT40 TDP1 CPT 15µM, TDP1 cell noCPT 10µM, TGFb inhibitor inconclusive (no result: ASM inhibitor, IL1B secr inh)
CN1[C@@H]2CC[C@H]1CC(OC(c1ccc(F)cc1)c1ccc(F)cc1)C2 (stereo partly specified)	DT40 TDP1 CPT 6.7µM, TDP1 cell noCPT 9.4µM (no result: ASM inhibitor, HepG2 viability, IL1B secr inh, TGFb inhibitor)
O=C1OC(c2ccc(Cl)cc2)=N/C1=C\N1CC2CC(C1)c1cccc(=O)n1C2 (stereo unspecified)	DT40 TDP1 CPT inconclusive
O=C(C[N+]12CCC(CC1)C(C(O)(c1ccccc1)c1ccccc1)C2)c1ccc(Br)cc1 (stereo unspecified)	DT40 TDP1 CPT 15µM, IL1B secr inh -59, TDP1 cell noCPT 7.3µM
O=C1NC(=S)N(c2ccccc2)C(=O)/C1=C/c1ccco1	DT40 TDP1 CPT inconclusive, TDP1 cell noCPT inconclusive
Oc1ccc(-[n+]2c(-c3ccccc3)cc(-c3ccccc3)cc2-c2ccccc2)cc1	DT40 TDP1 CPT 1.2µM, IL1B secr inh -95, TDP1 cell noCPT 0.65µM, TGFb inhibitor inconclusive
C[C@]12C=CC(=O)C=C1CC[C@@H]1C2CC[C@]2(C)OC(=O)CCC12 (stereo partly specified)	none
O[C@H]1[C@H]2[C@H](O)CCCN2C[C@H]1O	none (no result: ASM inhibitor, HepG2 viability, IL1B secr inh, TGFb inhibitor)
CCCCc1nc2ccccc2c(=O)n1-c1ccccc1O	DT40 TDP1 CPT inconclusive, TDP1 cell noCPT inconclusive
Cc1ccc(NC(=O)C2CCN(C(=O)c3cnn(-c4ccccc4)c3-n3cccc3)CC2)cc1Cl	DT40 TDP1 CPT inconclusive, TDP1 cell noCPT 13µM, TGFb inhibitor 14µM (no result: ASM inhibitor, IL1B secr inh)
CCC1=Nc2cc(C(=O)N3CCC4(CC3)OCCO4)ccc2Sc2ccc(Br)cc21	DT40 TDP1 CPT inconclusive, TDP1 cell noCPT inconclusive
O=c1[nH]c(=S)n(CCC2=CCCCC2)c(O)c1/C=N/Nc1ccccc1	none
CCOC(=O)c1cccc(C2=C(CNC(=O)c3ccc([N+](=O)[O-])cc3)[C@H]3CC[C@@H](C2)N3Cc2ccccc2)c1	DT40 TDP1 CPT inconclusive, TDP1 cell noCPT inconclusive, TGFb inhibitor inconclusive (no result: ASM inhibitor)
CCC(Oc1ccc(Cl)cc1)C(=O)OC1CC2CCC(C1)N2C (stereo unspecified)	DT40 TDP1 CPT 13µM, TDP1 cell noCPT 10µM (no result: ASM inhibitor, HepG2 viability, IL1B secr inh, TGFb inhibitor)
CN1C[C@H](CO)C=C2c3cccc4[nH]cc(c34)C[C@H]21	DT40 TDP1 CPT 3.7µM, TDP1 cell noCPT inconclusive
O=C(N/N=C/c1cccnc1)c1ccc(NC(=O)C(c2ccccc2)c2ccccc2)cc1	DT40 TDP1 CPT 7.3µM, TDP1 cell noCPT 12µM (no result: ASM inhibitor)
COc1ccc(NC(=O)c2sc3nc4c(cc3c2N)N2CCC4CC2)cc1OC	DT40 TDP1 CPT inconclusive, TDP1 cell noCPT 26µM, TGFb inhibitor inconclusive (no result: ASM inhibitor, IL1B secr inh)
CCNc1nc(NC(C)C)nc(NS(=O)(=O)c2ccc(Cl)cc2)n1	DT40 TDP1 CPT inconclusive, TDP1 cell noCPT inconclusive
CC(=O)NC1CCSC1=O (stereo unspecified)	none (no result: ASM inhibitor, HepG2 viability, IL1B secr inh, TGFb inhibitor)
CC1(C)N([O-])[N+](=O)C1(C)Br (stereo unspecified)	DT40 TDP1 CPT inconclusive (no result: ASM inhibitor, HepG2 viability, IL1B secr inh, TGFb inhibitor)
O=C(NC(c1cccnc1)C(F)(F)F)c1cnn(-c2nccc(-c3cccs3)n2)c1C1CC1 (stereo unspecified)	DT40 TDP1 CPT inconclusive, TDP1 cell noCPT 21µM (no result: ASM inhibitor, HepG2 viability, IL1B secr inh, TGFb inhibitor)
Nc1nc(N)nc(NC2CC2)n1	none (no result: ASM inhibitor, HepG2 viability, IL1B secr inh, TGFb inhibitor)
O=C1NC(=O)N(c2ccc(Cl)cc2)C(=O)/C1=C/c1coc2ccc(O)cc2c1=O	DT40 TDP1 CPT 15µM, IL1B secr inh inconclusive, TDP1 cell noCPT 15µM, TGFb inhibitor inconclusive
CN1C2CCC1CC(OC(=O)c1cccc(O)c1)C2 (stereo unspecified)	none
CCN(CC)C(=O)[C@@H]1C=C2c3cccc4[nH]cc(c34)C[C@H]2N(C)C1	DT40 TDP1 CPT 40µM, TDP1 cell noCPT 40µM (no result: ASM inhibitor, HepG2 viability, IL1B secr inh, TGFb inhibitor)
COc1ccc(OC)c(C[C@H](C)N)c1	none (no result: ASM inhibitor, HepG2 viability, IL1B secr inh, TGFb inhibitor)
COc1nc(NC2CCCCC2)nc(NC(C)(C)C)n1	DT40 TDP1 CPT inconclusive, IL1B secr inh inconclusive, TDP1 cell noCPT 12µM
CCc1ccc(CNC(=O)c2ccc3c(c2)N=C(C)c2cc(C)ccc2S3)cc1	DT40 TDP1 CPT 12µM, TDP1 cell noCPT 5.8µM, TGFb inhibitor inconclusive (no result: ASM inhibitor, IL1B secr inh)
CC(=O)c1ccc(N2CCN(c3ccc4cc(S(=O)(=O)N5CCCCC5)ccc4n3)CC2)cc1	DT40 TDP1 CPT inconclusive, TDP1 cell noCPT 3.7µM (no result: ASM inhibitor, IL1B secr inh)
Nc1c(C(=O)Nc2ccc(Cl)cc2)sc2nc3c(cc12)N1CCC3CC1	DT40 TDP1 CPT inconclusive, TDP1 cell noCPT 16µM (no result: ASM inhibitor, IL1B secr inh)
Clc1ccc2c(c1)CCc1cccnc1C2=C1CCNCC1	DT40 TDP1 CPT 6.5µM, TDP1 cell noCPT 7.3µM (no result: ASM inhibitor, HepG2 viability, IL1B secr inh, TGFb inhibitor)
COc1ccc(CCNC(=O)c2ccc3c(c2)N(Cc2cccc(Cl)c2)C(=O)CS3)cc1OC	DT40 TDP1 CPT 21µM, TDP1 cell noCPT 23µM (no result: ASM inhibitor, IL1B secr inh)
CC(C(=O)OC1CC2CCC(C1)N2C)c1ccc(Br)cc1 (stereo unspecified)	DT40 TDP1 CPT 21µM, TDP1 cell noCPT 16µM (no result: ASM inhibitor, HepG2 viability, IL1B secr inh, TGFb inhibitor)
c1ccc2c(c1)[IH]c1ccccc1-2	DT40 TDP1 CPT 0.052µM, IL1B secr inh -94, TDP1 cell noCPT 0.052µM, TGFb inhibitor 4.5µM
